Measured values taken from PubChem BioAssay AID435000 (NMMLSC, 2010).
This is one part of the list. The source made the active and inactive calls.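 The calls were made as follows: active = fluorescence response below 15%; inactive = the rest.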

Experiment: yeast superoxide dye artefact check – S. cerevisiae BY4741, flow cytometry, artefact control for yeast caloric restriction mimetic project (AID 435000);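 also: percent of the mean fluorescence averaged over all compound wells on the plate; lower means stronger quenching of DHE signal or ROS scavenging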
Conditions: S. cerevisiae BY4741, DHE fluorescence, at 10 µM, hits give low values

Fluorescence response, inactive:
CC(=O)c1ccc2c(c1)c1ccccc1n2CC(C)C 107%
CC(C)(C)NC(=O)COc1ccc(CNc2ccc3[nH]c(=O)[nH]c3c2)cc1 94.4%
Cc1ccc2cccc(S(=O)(=O)N3CCN(c4ccccc4F)CC3)c2n1 104%
Cc1cc(C(F)F)n2nc(C(=O)Nc3ccc(S(=O)(=O)NC45CC6CC(CC(C6)C4)C5)cc3)nc2n1 104%
CSc1ncc(Cl)c(C(=O)Nc2cc(C)ccc2C)n1 95.1%
O=C(CSCc1ccccc1)Nc1ccccc1 111%
CCCC(C)C(=O)OCC(=O)Nc1c(Br)cc(C)cc1Br (stereo unspecified) 89.1%
CSc1sc(C(=O)NNC(=O)c2ccc(Cl)cc2)c2c1C=CCC2 92.4%
Cc1cc2oc(C(=O)Nc3c(C)n(C)n(-c4ccccc4)c3=O)c(C)c2cc1Cl 95.3%
CCN(CC)c1ccc(NC(=O)CN2CCN(c3ccccn3)CC2)cc1 95.7%
CCn1c2ccccc2c2cc(NC(=O)CNC)ccc21 112%
Cc1ccc(-c2nnc(Nc3ccc(C(=O)N(C)C)cc3)c3ccccc23)cc1S(N)(=O)=O 113%
CCN(CC)C(=O)CSc1nnc(-c2cccc(OC)c2)o1 110%
CNC(=O)c1cccc2nc3ccccc3nc12 105%
COc1ccc(NC(C)=O)cc1NC(=O)CN1CCN(c2ccccn2)CC1 96.8%
O=C(Nc1ccccc1N1CCCC1)c1ccc2ccccc2c1 103%
